Source: PubChem BioAssay AID2153 (The Scripps Research Institute Molecular Screening Center, 2009)
Screen size: about 2,400 compounds; about 2,000 (83%) were called active. So high a share suggests a set chosen from earlier hits. These entries were drawn from the full list. Unmarked numbers belong to inactive results.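 The calls were made as follows: active = inhibition above the solvent-only control well mean plus 3 SD, limit set per screening run (cut at about 23% in these data); inactive = the rest.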

Biological target: Guanyl-specific ribonuclease T1 (Aspergillus oryzae (strain ATCC 42149 / RIB 40)) (UniProt P00651)
Sequence (P00651 whole entry, looked up): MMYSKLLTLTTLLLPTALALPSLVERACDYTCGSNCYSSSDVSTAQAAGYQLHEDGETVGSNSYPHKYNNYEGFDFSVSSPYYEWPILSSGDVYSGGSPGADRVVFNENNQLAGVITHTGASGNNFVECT
Test: RNase T1 inhibitors, counter-screen for TPT1 inhibitor project, biochemical, fluorescence polarization (AID 2153);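 also: plate controls were DMSO wells with enzyme for no effect and wells without RNase T1 for full effect; inhibitors block cleavage so intact labeled substrate keeps polarization high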
Conditions: RNase T1 cleavage, 1536-well, at 5 µM, active compounds read high

Question: COc1ccccc1N=Nc1c(O)[nH]c(=S)[nH]c1=O was tested. Which inhibition did it give?
Answer: 77.7% (active)

Question: How did the inhibition turn out when CC/C(=N\NC(=O)c1ccccc1O)c1c(O)n(Cc2ccccc2)c(=O)[nH]c1=O was run?
Answer: 35.2% (active)

Question: Which inhibition does the source give for O=C1CC(=O)N(Cc2ccccc2)C(=O)N1CCCCCCN1C(=O)CC(=O)N(Cc2ccccc2)C1=O here?
Answer: 34.1% (active)

Question: O=C1NC(=O)N(Cc2ccco2)C(=O)/C1=C\c1ccc(-c2ccc(F)cc2)o1 was tested. Which inhibition did it give?
Answer: 20.3%

Question: Which inhibition does the source give for COc1ccc(N2C(=O)/C(=C/c3ccco3)C(=O)NC2=S)cc1 here?
Answer: 24.8% (active)

Question: With CCCCC(=O)N/N=C/c1c(O)n(CC)c(=S)n(CC)c1=O as the compound, how does the inhibition read?
Answer: 110% (active)

Question: How did the inhibition turn out when CCN1C(=O)C(=Cc2c(C)n(CC(=O)NCC3CCCO3)c3ccccc23)C(=O)N(CC)C1=S (centres undefined) was run?
Answer: 26.4% (active)

Question: For CC(C)n1c(=O)c(C=Nc2ccc(Br)cc2)c(O)n(Cc2ccco2)c1=O, which inhibition is on record?
Answer: 28.4% (active)

Question: For O=C1NC(=O)N(Cc2ccco2)C(=O)/C1=C\c1cccn1CCOc1ccccc1, which inhibition is on record?
Answer: 11.7%
